{
  "source": "the antibiotic and cytotoxicity screens of Wong et al. (2023)",
  "note": "Screen size: about 39,000 compounds; about 500 (1.3%) were called active. Many of the other results were omitted from the sample, so actives are more common in it than they were.",
  "data": [
    {"system": "S. aureus RN4220", "assay": "growth inhibition call (relative growth <= 0.2)", "conditions": "50 µM", "values": [
      {"compound": "CC(C)NC(=O)Nc1ccc2c(c1)C(=O)N([C@H](C)CO)C[C@H](C)[C@@H](CN(C)C(=O)Nc1ccc(F)cc1)OCCCC[C@@H](C)O2", "growth inhibition call": "inactive"},
      {"compound": "C[C@H](CO)N1C[C@H](C)[C@@H](CN(C)C(=O)CCN2CCCCC2)Oc2ncc(C#CCN(C)C)cc2C1=O", "growth inhibition call": "inactive"},
      {"compound": "O=C(C[C@H]1CC[C@@H]2[C@H](COC[C@@H](O)CN2C(=O)Nc2ccc(Cl)c(Cl)c2)O1)NCc1ccc(Cl)c(Cl)c1", "growth inhibition call": "inactive"},
      {"compound": "C[C@H]1CN([C@@H](C)CO)C(=O)Cc2cc(NC(=O)Cn3cnnn3)ccc2O[C@H]1CN(C)C(=O)Nc1ccccc1", "growth inhibition call": "inactive"},
      {"compound": "Cc1noc(C)c1S(=O)(=O)N(C)C[C@H]1Oc2ccc(NC(=O)CCC(F)(F)F)cc2CC(=O)N([C@H](C)CO)C[C@H]1C", "growth inhibition call": "inactive"},
      {"compound": "CN(C)C1CCN(C(=O)c2cnc(-c3noc4cc(-c5cccc(C(F)(F)F)c5)ccc34)s2)CC1", "growth inhibition call": "inactive"},
      {"compound": "Cn1cnc(S(=O)(=O)N2C[C@H](O)COC[C@@H]3O[C@H](CC(=O)NC4CCCC4)CC[C@H]32)c1", "growth inhibition call": "inactive"},
      {"compound": "CC(C)N1C[C@H](C)[C@@H](CN(C)Cc2ccc(Oc3ccccc3)cc2)Oc2c(NC(=O)C3CCNCC3)cccc2C1=O", "growth inhibition call": "active"},
      {"compound": "COc1cccc(-c2ccc3c(c2)O[C@H](CN(C)C(=O)C2CC2)[C@@H](C)CN([C@@H](C)CO)S3(=O)=O)c1", "growth inhibition call": "inactive"},
      {"compound": "N=C(N)NCCC[C@@H](NC(=O)CC1(CC(=O)N2CCN([C@H]3c4ccccc4NC(=O)c4ccccc43)CC2)CCCC1)C(=O)NCCn1c(=O)n(-c2ccccc2)n(-c2ccccc2)c1=O", "growth inhibition call": "active"},
      {"compound": "C[C@@H]1CN([C@H](C)CO)C(=O)c2cccc(NC(=O)Nc3ccc(C(F)(F)F)cc3)c2O[C@@H]1CN(C)C(=O)Nc1cccc2ccccc12", "growth inhibition call": "inactive"},
      {"compound": "C[C@H](CO)N1C[C@H](C)[C@H](CN(C)C)Oc2ccc(NS(C)(=O)=O)cc2CC1=O", "growth inhibition call": "inactive"},
      {"compound": "C[C@@H]1CN([C@@H](C)CO)C(=O)c2cccc(NC(=O)Nc3ccc(C(F)(F)F)cc3)c2O[C@@H]1CN(C)C(=O)Nc1ccccc1", "growth inhibition call": "active"},
      {"compound": "O=C(C[C@@H]1CC[C@H]2[C@@H](COC[C@@H](O)CN2S(=O)(=O)c2ccc(Cl)cc2)O1)N1CCc2ccccc2C1", "growth inhibition call": "inactive"},
      {"compound": "Cc1cccnc1[C@@H](NC(=O)C1CCN(CCOc2ccc(Cl)cc2Cl)CC1)c1ccc(Cl)cc1", "growth inhibition call": "active"},
      {"compound": "C[C@@H]1CN([C@@H](C)CO)C(=O)c2c(c3ccccc3n2C)-c2ccccc2CO[C@@H]1CN(C)Cc1cccc(C(F)(F)F)c1", "growth inhibition call": "inactive"},
      {"compound": "C[C@H]1CN([C@@H](C)CO)C(=O)Cc2cc(NS(=O)(=O)c3cn(C)cn3)ccc2O[C@@H]1CN(C)S(C)(=O)=O", "growth inhibition call": "inactive"},
      {"compound": "C[C@H]1CCCCO[C@H](CN(C)C(=O)C2CCCCC2)[C@@H](C)CN([C@@H](C)CO)C(=O)c2cc(NC(=O)c3ccccc3)ccc2O1", "growth inhibition call": "inactive"},
      {"compound": "Cc1ccc(-c2cnc3c(c2)C(=O)N([C@H](C)CO)C[C@@H](C)[C@H](CN(C)C(=O)Cc2cccnc2)O3)cc1", "growth inhibition call": "inactive"},
      {"compound": "CC(=CC(=O)OCCCCCCCCC(=O)O)CC1OCC(CC2OC2C(C)C(C)O)C(O)C1O", "note": "(stereo unspecified)", "growth inhibition call": "active"},
      {"compound": "C[C@@H]1CCCCO[C@@H](CN(C)CC2CC2)[C@@H](C)CN([C@H](C)CO)C(=O)c2cc(NC(=O)Nc3ccc(C(F)(F)F)cc3)ccc2O1", "growth inhibition call": "inactive"},
      {"compound": "CC(=O)Oc1cccc(C)c1", "note": "[meta-CRESYL ACETATE]", "growth inhibition call": "inactive"},
      {"compound": "O=C(C[C@@H]1C[C@@H]2c3cc(NC(=O)c4ccc5c(c4)OCO5)ccc3O[C@@H]2[C@H](CO)O1)NCc1ccc(Oc2ccccc2)cc1", "growth inhibition call": "inactive"},
      {"compound": "C[C@H](CO)N1C[C@H](C)[C@H](CN(C)S(=O)(=O)c2cccc(F)c2)Oc2ncc(C#CCN(C)C)cc2C1=O", "growth inhibition call": "inactive"},
      {"compound": "COC1C(O)CC(=O)OC(C)CC=CC=CC(OC2CCC(N(C)C)C(C)O2)C(C)CC(CC=O)C1OC1OC(C)C(OC2CC(C)(O)C(O)C(C)O2)C(N(C)C)C1O", "note": "(stereo unspecified)", "growth inhibition call": "active"},
      {"compound": "N=C(N)c1ccc(C(N)=O)cc1", "growth inhibition call": "inactive"},
      {"compound": "COc1c(N2CC3CCCNC3C2)c(F)cc2c(=O)c(C(=O)O)cn(C3CC3)c12.Cl", "note": "(stereo unspecified)", "growth inhibition call": "active"},
      {"compound": "C[C@@H]1CN([C@H](C)CO)C(=O)c2cccc(NC(=O)Nc3ccc(C(F)(F)F)cc3)c2O[C@@H]1CN(C)C(=O)Nc1ccc(F)cc1", "growth inhibition call": "active"},
      {"compound": "C[C@@H]1CN([C@@H](C)CO)C(=O)CCCn2cc(nn2)CO[C@H]1CN(C)C(=O)C1CC1", "growth inhibition call": "inactive"},
      {"compound": "COc1cccc(NC(=O)N[C@H]2C=C[C@@H](CC(=O)N3CCN(C)CC3)O[C@@H]2CO)c1", "growth inhibition call": "inactive"},
      {"compound": "COc1ccc(/C=C/CN2CCC(C(=O)N[C@@H](c3ccc(-c4ccccc4)cc3)c3cnccn3)CC2)cc1", "growth inhibition call": "active"},
      {"compound": "C[C@H]1CC[C@@H]2N(C1)C[C@@H]1[C@H]([C@@H](O)[C@H](O)[C@]3(O)[C@H]1C[C@@]14O[C@]5(O)[C@@H](C[C@@H](O)[C@@H]31)[C@]4(C)CC[C@@H]5O)[C@]2(C)O", "growth inhibition call": "inactive"},
      {"compound": "COc1ccc(C#Cc2ccc3c(c2)[C@]2(C(=O)N3)[C@H](c3ccc(O)cc3)N3[C@H](c4ccccc4)[C@H](c4ccccc4)OC(=O)[C@H]3[C@@H]2C(=O)O)cc1", "growth inhibition call": "inactive"},
      {"compound": "COc1ccc(S(=O)(=O)N(C)C[C@@H]2OCCCC[C@@H](C)Oc3ccc(NC(=O)Nc4c(C)noc4C)cc3C(=O)N([C@H](C)CO)C[C@H]2C)cc1", "growth inhibition call": "inactive"},
      {"compound": "Cc1ccc(S(=O)(=O)N(C)C[C@H]2Oc3ccc(NS(=O)(=O)c4c(C)noc4C)cc3CC(=O)N([C@H](C)CO)C[C@H]2C)cc1", "growth inhibition call": "inactive"},
      {"compound": "CC(=O)N(C)C[C@H]1Oc2ncc(C#C[C@H](C)O)cc2C(=O)N([C@H](C)CO)C[C@H]1C", "growth inhibition call": "inactive"},
      {"compound": "COC(=O)c1c(OC)cc2c(c1C)Oc1c(Cl)c(O)c(Cl)c(C)c1C(=O)O2", "growth inhibition call": "inactive"},
      {"compound": "COCC1=C(C(=O)OC(C)OC(=O)OC(C)C)N2C(=O)C(NC(=O)C(=NOC)c3csc(N)n3)C2SC1", "note": "(stereo unspecified)", "growth inhibition call": "inactive"},
      {"compound": "NCCNc1cccc2ccccc12", "growth inhibition call": "inactive"},
      {"compound": "CCn1cc(C(=O)O)c(=O)c2cc(F)c(N3CCNCC3)nc21", "growth inhibition call": "inactive"},
      {"compound": "C[C@@]1(F)[C@H](O)[C@@H](CO)O[C@H]1n1ccc(N)nc1=O", "growth inhibition call": "inactive"},
      {"compound": "Cc1noc(C)c1NC(=O)N(C)C[C@@H]1Oc2ccc(NC(=O)C3CC3)cc2CC(=O)N([C@H](C)CO)C[C@H]1C", "growth inhibition call": "inactive"},
      {"compound": "CC(C)(O/N=C(\\C(=O)N[C@@H]1C(=O)N2C(C(=O)O)=C(C[N+]3(CCNC(=O)c4ccc(O)c(O)c4Cl)CCCC3)CS[C@H]12)c1csc(N)n1)C(=O)O", "growth inhibition call": "inactive"},
      {"compound": "CN(C)C(=O)c1ccc(-c2cccc(-c3nc(C(=O)NC4CCCC4)cc4c3[C@@H](CCO)N([S@](=O)C(C)(C)C)C4)c2)cc1", "growth inhibition call": "inactive"},
      {"compound": "Cc1c2oc3c(C)ccc(C(=O)OC(C)C4NC(=O)C(C(C)C)N(C)C(=O)CN(C)C(=O)C5CCCN5C(=O)C(C(C)C)NC4=O)c3nc-2c(C(=O)OC(C)C2NC(=O)C(C(C)C)N(C)C(=O)CN(C)C(=O)C3CCCN3C(=O)C(C(C)C)NC2=O)c(N)c1=O", "note": "(stereo unspecified)", "growth inhibition call": "active"},
      {"compound": "Cc1noc(C)c1NC(=O)Nc1ccc2c(c1)C(=O)N([C@H](C)CO)C[C@@H](C)[C@H](CN(C)C(=O)Nc1cccc3ccccc13)O2", "growth inhibition call": "inactive"},
      {"compound": "C[C@@H]1CN([C@H](C)CO)C(=O)c2c(c3ccccc3n2C)-c2ccccc2CO[C@@H]1CN(C)C(=O)c1cc(Cl)cc(Cl)c1", "growth inhibition call": "inactive"},
      {"compound": "CCC(C)C1OC2(C=CC1C)CC1CC(CC=C(C)C(OC3CC(OC)C(OC4CC(OC)C(NC(C)=O)C(C)O4)C(C)O3)C(C)C=CC=C3COC4C(O)C(C)=CC(C(=O)O1)C34O)O2", "note": "(stereo unspecified)", "growth inhibition call": "inactive"},
      {"compound": "Cl.O=C(O)c1cn(-c2ccc(F)cc2)c2cc(N3CCNCC3)c(F)cc2c1=O", "growth inhibition call": "active"},
      {"compound": "C[C@H](CO)N1C[C@H](C)[C@H](CN(C)C(=O)Nc2ccc3c(c2)OCO3)Oc2ncc(-c3cncnc3)cc2C1=O", "growth inhibition call": "inactive"},
      {"compound": "C[C@@H]1CCCCO[C@H](CN(C)S(=O)(=O)c2ccccc2)[C@H](C)CN([C@H](C)CO)C(=O)c2cc(NC(=O)Nc3ccc(C(F)(F)F)cc3)ccc2O1", "growth inhibition call": "inactive"},
      {"compound": "c1ccc2c(-c3ccncc3)c[nH]c2c1", "growth inhibition call": "inactive"},
      {"compound": "CNC1CCC(c2ccc(Cl)c(Cl)c2)c2ccccc21.Cl", "note": "(stereo unspecified)", "growth inhibition call": "active"},
      {"compound": "CO[C@@H]1CN(C)C(=O)c2ccc(NS(C)(=O)=O)cc2OC[C@H](C)N(C(=O)C2CCCCC2)C[C@@H]1C", "growth inhibition call": "inactive"},
      {"compound": "CC(C)NC(=O)N[C@@H]1C=C[C@H](CC(=O)O)O[C@H]1CO", "growth inhibition call": "inactive"},
      {"compound": "C[C@H]1CN([C@@H](C)CO)C(=O)c2cccc(NC(=O)Nc3ccc4c(c3)OCO4)c2O[C@@H]1CN(C)C(=O)Nc1ccc(C(F)(F)F)cc1", "growth inhibition call": "inactive"},
      {"compound": "Cc1noc(C)c1NC(=O)N(C)C[C@H]1OCCCC[C@@H](C)Oc2ccc(NS(=O)(=O)c3ccc(Cl)cc3)cc2C(=O)N([C@@H](C)CO)C[C@@H]1C", "growth inhibition call": "inactive"},
      {"compound": "CC(C)NC(=N)NC(=N)Nc1ccc(Cl)cc1.Cl", "growth inhibition call": "inactive"},
      {"compound": "C[C@@H]1CCCCO[C@@H](CN(C)C(=O)C2CCCCC2)[C@H](C)CN([C@@H](C)CO)C(=O)c2cc(NC(=O)Nc3ccc(C(F)(F)F)cc3)ccc2O1", "growth inhibition call": "inactive"},
      {"compound": "C[C@@H]1CN([C@H](C)CO)C(=O)c2cc(NC(=O)Nc3ccc(C(F)(F)F)cc3)ccc2O[C@@H](C)CCCCO[C@H]1CN(C)C(=O)C1CCCCC1", "growth inhibition call": "inactive"},
      {"compound": "O=C(C[C@H]1CC[C@@H]2[C@H](COC[C@H](O)CN2C(=O)Nc2ccc(Cl)c(Cl)c2)O1)NCc1ccncc1", "growth inhibition call": "inactive"}
    ]}
  ]
}
